Results from PubChem BioAssay (NCI).
Compounds without any hit were thinned out: in the full panel of roughly 83,000, 20% have a hit.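 Each cell line was grown in a 96-well plate and treated with one concentration of compound for 48 hours. Values below 10 were considered active.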 Active and inactive are the calls of the source.

What was measured:
Assay in all cases: NCI-60 one-dose screen, 48 h (100 = growth as untreated, 0 = no growth, -100 = all killed)
Details in all cases: 10 µM unless noted
NCI-H23 lung = tested on: NCI-H23 lung
NCI-H226 lung = tested on: NCI-H226 lung
NCI-H322M lung = tested on: NCI-H322M lung
HOP-62 NSCLC = tested on: HOP-62 NSCLC
NCI-H460 lung = tested on: NCI-H460 lung
HOP-92 NSCLC = tested on: HOP-92 NSCLC
NCI-H522 lung = tested on: NCI-H522 lung
A549/ATCC NSCLC = tested on: A549/ATCC NSCLC
786-0 renal = tested on: 786-0 renal
COLO 205 colon = tested on: COLO 205 colon

Measured: growth

COc1cc2c(c(OC)c1)C1c3ccccc3NC(=O)N1CC2 (stereo not given)
inactive: NCI-H23 lung 24% | NCI-H226 lung 51.5% | NCI-H322M lung 34.9% | HOP-62 NSCLC 51.6% | NCI-H460 lung 11.3% | HOP-92 NSCLC 28.7% | NCI-H522 lung 39.6% | A549/ATCC NSCLC 22.7% | 786-0 renal 41.4% | COLO 205 colon 16.1%

CNC(=O)CN1CCC(Oc2cc3c(Nc4cccc(Cl)c4F)ncnc3cc2OC)CC1
active: NCI-H322M lung -5.06% | NCI-H522 lung 5.87%
inactive: NCI-H23 lung 79.7% | NCI-H226 lung 76.7% | HOP-62 NSCLC 38.3% | NCI-H460 lung 89.9% | HOP-92 NSCLC 25.1% | A549/ATCC NSCLC 28.3% | 786-0 renal 51.8% | COLO 205 colon 61.3%

N#Cc1c(NC(=O)c2ccco2)[n+]([O-])c2cc(F)c(F)cc2[n+]1[O-]
active: HOP-92 NSCLC -4.85%
inactive: NCI-H23 lung 82.7% | NCI-H226 lung 103% | NCI-H322M lung 103% | HOP-62 NSCLC 120% | NCI-H460 lung 106% | NCI-H522 lung 59.2% | A549/ATCC NSCLC 97.1% | 786-0 renal 98.5% | COLO 205 colon 98.3%

CNC(=O)c1nn(C)c2c1C(C)(C)Cc1cnc(Nc3ccc(N4CCN(C)CC4)cc3)nc1-2
inactive: NCI-H226 lung 12.3% | NCI-H322M lung 15.1% | 786-0 renal 12.3%
active: NCI-H23 lung 2.37% | HOP-62 NSCLC -9.46% | NCI-H460 lung 7.46% | HOP-92 NSCLC 3.76% | NCI-H522 lung -29.4% | A549/ATCC NSCLC -0.797% | COLO 205 colon -80.1%

COc1cc2cc(NCc3ccc(Cl)cc3)nc(C)c2cc1OC
inactive: NCI-H23 lung 23.7% | NCI-H226 lung 35.5% | NCI-H322M lung 44.6% | HOP-62 NSCLC 56.5% | NCI-H460 lung 22.6% | HOP-92 NSCLC 36.3% | NCI-H522 lung 45.7% | A549/ATCC NSCLC 39.8% | 786-0 renal 28.2% | COLO 205 colon 26.5%

CC(=O)C1CC(C)CCC1C(C)C (stereo not given)
inactive: NCI-H23 lung 78.7% | NCI-H226 lung 105% | NCI-H322M lung 102% | HOP-62 NSCLC 107% | NCI-H460 lung 98.4% | HOP-92 NSCLC 47.4% | NCI-H522 lung 82.8% | A549/ATCC NSCLC 106% | 786-0 renal 105% | COLO 205 colon 122%

CN(C)C[C@@H]1CCn2cc(c3ccccc32)C2=C(C(=O)NC2=O)c2cn(c3ccccc23)CCO1
active: NCI-H23 lung -15.7% | NCI-H226 lung -12.5% | HOP-62 NSCLC -67.9% | NCI-H460 lung -70.6% | NCI-H522 lung -23.1% | A549/ATCC NSCLC -12.4% | 786-0 renal -69.9% | COLO 205 colon -53.8%
inactive: NCI-H322M lung 32.2% | HOP-92 NSCLC 46.1%

COc1cc(Nc2ncc(F)c(Nc3ccc4c(n3)N(COP(=O)(O)O)C(=O)C(C)(C)O4)n2)cc(OC)c1OC
inactive: NCI-H23 lung 29.7% | NCI-H322M lung 20.6% | NCI-H460 lung 25.4%
active: NCI-H226 lung -14.6% | HOP-62 NSCLC 2.67% | HOP-92 NSCLC -39.5% | NCI-H522 lung -28.5% | A549/ATCC NSCLC 0.294% | 786-0 renal -23.8% | COLO 205 colon -22.8%

Cc1cc(Nc2ncc(Cl)c(Nc3ccccc3S(=O)(=O)C(C)C)n2)c(OC(C)C)cc1C1CCNCC1
active: NCI-H23 lung -86.5% | NCI-H226 lung -64.8% | NCI-H322M lung -93.9% | HOP-62 NSCLC -94.5% | NCI-H460 lung -86.5% | HOP-92 NSCLC -92.3% | NCI-H522 lung -89.3% | A549/ATCC NSCLC -99.8% | 786-0 renal -91.2% | COLO 205 colon -88.2%

CCN1CCN(Cc2ccc(NC(=O)Nc3nc(-c4cc(OC)c(OC)c(OC)c4)cs3)cc2C(F)(F)F)CC1
inactive: NCI-H23 lung 37.6% | NCI-H226 lung 56.8% | NCI-H322M lung 63% | HOP-62 NSCLC 49.9% | HOP-92 NSCLC 54.4% | NCI-H522 lung 55.9% | A549/ATCC NSCLC 26.1%
active: NCI-H460 lung -1.08% | 786-0 renal -50.9% | COLO 205 colon -68.4%

Cc1nc(-c2cn3c(n2)-c2ccc(-c4cnn(C(C)(C)C(N)=O)c4)cc2OCC3)n(C(C)C)n1
active: NCI-H322M lung 2.09% | HOP-92 NSCLC 0.115% | A549/ATCC NSCLC 8.09% | 786-0 renal 7.76%
inactive: NCI-H23 lung 54.5% | NCI-H226 lung 32.7% | HOP-62 NSCLC 31.2% | NCI-H460 lung 18.7% | NCI-H522 lung 36.1% | COLO 205 colon 13.5%

CNS(=O)(=O)Nc1nccc(Cc2c(C)c3ccc(Oc4ncccn4)cc3oc2=O)c1F
inactive: NCI-H23 lung 24.1% | NCI-H226 lung 58% | NCI-H322M lung 33.3% | HOP-62 NSCLC 42.8% | NCI-H460 lung 61.3% | NCI-H522 lung 52% | A549/ATCC NSCLC 38.3% | 786-0 renal 68%
active: HOP-92 NSCLC -4.71% | COLO 205 colon 8.97%

C=C1CC[C@@H]2[C@](C)(COC(C)=O)[C@H](OC(C)=O)CC[C@@]2(C)[C@@H]1C/C=C1/C(=O)OC[C@H]1OC(C)=O
inactive: NCI-H23 lung 80.9% | NCI-H226 lung 23.6% | NCI-H322M lung 101% | HOP-62 NSCLC 75.7% | NCI-H460 lung 98% | HOP-92 NSCLC 71.9% | A549/ATCC NSCLC 85.8% | COLO 205 colon 22%
active: NCI-H522 lung -41.6% | 786-0 renal -10.9%

Cc1nc2cc(-c3nn(C(C)C)c4ncnc(N)c34)ccc2o1
active: NCI-H23 lung -0.166% | NCI-H226 lung -20.5% | NCI-H322M lung -23.2% | HOP-62 NSCLC -36.3% | NCI-H460 lung 3.28% | HOP-92 NSCLC -40.4% | NCI-H522 lung -11.5% | A549/ATCC NSCLC -29.2% | 786-0 renal -29.5% | COLO 205 colon -24.9%
